# Data as given in the supplement of paper PMC9135407.
# “And” between values parts separate entries of the source, which are not always exact repeats. Identical values can stand only once. Counter-ions that a name gives are not always drawn. The whole screen tested about 5,800 compounds, of which about 620 (11%) showed activity. The sample holds actives, similar compounds and a random draw of the others, so the mix is not that of the screen. A number with no mark means an inactive call.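 How the source made its calls: active = score above a cut-off or among the top three wells of a plate; in these data no inactive exceeds 0.85.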
# Tested on: primary human hepatic stellate cells (donor 1)
# Assay: scaled lipid accumulation score (0 = DMSO-like, 1 = nortriptyline-like); higher = stronger HSC inactivation (lipid re-accumulation), active = hit call of the paper
# Details: 48 h
# [1] = library stock concentration: 3.33 mM
# [2] = library stock concentration: 10 mM
# [3] = library stock concentration: 1 mM
# [4] = library stock concentration: 400 uM
# [5] = library stock concentration: 2 mM
# [6] = library stock concentration: 80 uM
compound,measurement,setting,value
CCCCC(F)(F)[C@@]1(O)CC[C@H]2[C@@H](CC(=O)[C@@H]2CCCCCCC(=O)O)O1 [Lubiprostone],scaled lipid accumulation score,[1],≤ 0
same,scaled lipid accumulation score,[2],≤ 0
CCCCC/C=C\C/C=C\CCCCCCCC(=O)OCC(O)CO (stereo unspecified) [1-Linoleoyl Glycerol],scaled lipid accumulation score,[3],≤ 0
C=C1C[C@H](O)[C@H](C/C=C\CCCC(=O)O)[C@H]1/C=C/[C@@H](O)CCCCC [11-deoxy-11-methylene Prostaglandin D2],scaled lipid accumulation score,[3],≤ 0
CCC(C)C(COC(Cc1ccccc1)C(=O)NC(CCS(C)(=O)=O)C(=O)OC(C)C)NCC(N)CS (stereo unspecified),scaled lipid accumulation score,library stock concentration: 7.9 mM,0.195
CC(C)(C)CC(C)(C)c1cc(Cc2cc(C(C)(C)CC(C)(C)C)cc(-n3nc4ccccc4n3)c2O)c(O)c(-n2nc3ccccc3n2)c1,scaled lipid accumulation score,[2],≤ 0
CCCCC[C@@H](O)[C@H]1C(=O)O[C@H](C)[C@@H](O)/C=C/C=C/C=C/C=C/C=C(\C)[C@@H](O)C[C@H](O)C[C@H](O)C[C@H](O)C[C@H](O)C[C@H](O)C[C@@H]1O [Filipin III],scaled lipid accumulation score,[3],0.021
CCCCC[C@@H](O)[C@H]1C(=O)O[C@H](C)[C@@H](O)/C=C/C=C/C=C/C=C/C=C(\C)[C@@H](O)C[C@H](O)C[C@H](O)C[C@H](O)C[C@H](O)C[C@H](O)C[C@@H]1O [Filipin],scaled lipid accumulation score,library stock concentration: 3.1 mM,0.029
COc1ccc2c(c1)c(CC(=O)SC[C@H](NC(C)=O)C(=O)OCCCCO[N+](=O)[O-])c(C)n2C(=O)c1ccc(Cl)cc1 [NO-Indomethacin],scaled lipid accumulation score,[3],≤ 0
C[C@@H]1C[C@H]2[C@@H]3CCC4=CC(=O)C=C[C@]4(C)[C@@]3(Cl)[C@@H](O)C[C@]2(C)[C@@]1(OC(=O)c1ccco1)C(=O)CCl [Mometasone furoate],scaled lipid accumulation score,,0.136
same,scaled lipid accumulation score,[1],0.086
same,scaled lipid accumulation score,[2],0.519
CCN1CCC(n2cc(CNc3cc(Cl)c4ncc(C#N)c(Nc5ccc(F)c(Cl)c5)c4c3)nn2)CC1 [listing 1 of 2 here],scaled lipid accumulation score,[2],1.15 (active)
COc1cc(Nc2c(C#N)cnc3cc(OCCCN4CCN(C)CC4)c(OC)cc23)c(Cl)cc1Cl [Bosutinib (SKI-606)],scaled lipid accumulation score,[1],0.374
same,scaled lipid accumulation score,[2],0.395
COc1cc(Nc2c(C#N)cnc3cc(OCCCN4CCN(C)CC4)c(OC)cc23)c(Cl)cc1Cl [Bosutinib (SKI-606) (0.4 mM)],scaled lipid accumulation score,[4],≤ -0.005
COc1cc(Nc2c(C#N)cnc3cc(OCCCN4CCN(C)CC4)c(OC)cc23)c(Cl)cc1Cl [Bosutinib (SKI-606) (2 mM)],scaled lipid accumulation score,[5],0.096
COc1cc(Nc2c(C#N)cnc3cc(OCCCN4CCN(C)CC4)c(OC)cc23)c(Cl)cc1Cl [Bosutinib],scaled lipid accumulation score,[6],≤ -0.016
same,scaled lipid accumulation score,[4],≤ -0.016
same,scaled lipid accumulation score,[5],≤ -0.016
same,scaled lipid accumulation score,[2],≤ -0.016
CCN1CCC(n2cc(CNc3cc(Cl)c4ncc(C#N)c(Nc5ccc(F)c(Cl)c5)c4c3)nn2)CC1 [listing 2 of 2 here],scaled lipid accumulation score,[6],≤ -0.009
same,scaled lipid accumulation score,[4],≤ -0.009
same,scaled lipid accumulation score,[5],≤ -0.009
COc1cc(Nc2c(C#N)cnc3cc(OCCCN4CCN(C)CC4)c(OC)cc23)c(Cl)cc1Cl [Bosutinib (SKI-606) (10 mM)],scaled lipid accumulation score,[2],0.388
CC(C)c1ccccc1S(=O)(=O)c1cc(N)c2ncccc2c1[N+](=O)[O-],scaled lipid accumulation score,[2],0.26
CC(C)c1ccc(C(=O)c2cccs2)c(SCCCCCCCCN(C)C)n1.O=C(O)C(=O)O,scaled lipid accumulation score,[2],1.24 (active)
CC(C(=O)O)c1ccc(C(=O)c2cccs2)cc1 (stereo unspecified) [Suprofen],scaled lipid accumulation score,,≤ 0
same,scaled lipid accumulation score,[1],≤ 0
same,scaled lipid accumulation score,library stock concentration: 7.7 mM,≤ 0
same,scaled lipid accumulation score,[2],0.024 and ≤ 0
O=C(O)COc1ccc(C(=O)c2cccs2)c(Cl)c1Cl [Tienilic Acid],scaled lipid accumulation score,[3],≤ 0
CC12CCC(CC1=O)C2(C)C (stereo unspecified) [Camphor (1r)],scaled lipid accumulation score,library stock concentration: 13.1 mM,≤ -0.001
CO[C@H]1O[C@@H]2O[C@@]3(C)CC[C@H]4[C@H](C)CC[C@@H]([C@H]1C)[C@@]24OO3,scaled lipid accumulation score,[2],≤ 0
CO[C@H]1O[C@@H]2O[C@@]3(C)CC[C@H]4[C@H](C)CC[C@@H]([C@H]1C)[C@@]24OO3 [Artemether],scaled lipid accumulation score,[1],≤ 0
same,scaled lipid accumulation score,[2],≤ 0 and 0.024
CN1CC[C@@H](c2c(O)cc(O)c3c(=O)cc(-c4ccccc4Cl)oc23)[C@@H]1CO,scaled lipid accumulation score,[1],≤ -0.009
same,scaled lipid accumulation score,[2],0.465
CN1CCN(S(=O)(=O)c2ccc(-c3cnc(N)c(C(=O)Nc4cccnc4)n3)cc2)CC1 [listing 1 of 2 here],scaled lipid accumulation score,[2],1.02 (active)
CS(=O)(=O)c1ccc(C(=O)Nc2ccc(Cl)c(-c3ccccn3)c2)c(Cl)c1 [Vismodegib (GDC-0449)],scaled lipid accumulation score,[1],0.002
same,scaled lipid accumulation score,[2],≤ 0
CS(=O)(=O)c1ccc(-c2cnc(N)c(C(=O)Nc3ccccc3)n2)cc1 [listing 1 of 2 here],scaled lipid accumulation score,[6],0.017
same,scaled lipid accumulation score,[4],≤ 0
same,scaled lipid accumulation score,[5],≤ 0
same,scaled lipid accumulation score,[1],0.225
same,scaled lipid accumulation score,[2],0.489
CS(=O)(=O)c1ccc(-c2cnc(N)c(C(=O)Nc3ccccc3)n2)cc1 [listing 2 of 2 here],scaled lipid accumulation score,[2],0.907 (active)
CN(C)c1nc(N)c(C(=O)Nc2cccnc2)nc1Cl [ACDPP hydrochloride],scaled lipid accumulation score,[2],≤ -0.001
CN1CCN(S(=O)(=O)c2ccc(-c3cnc(N)c(C(=O)Nc4cccnc4)n3)cc2)CC1 [listing 2 of 2 here],scaled lipid accumulation score,[1],0.821
Cl.O=C([O-])c1ccc(-c2c3nc(c(-c4ccc(C(=O)O)cc4)c4nc(c(-c5ccc(C(=O)O)cc5)c5ccc([nH]5)c(-c5ccc(C(=O)[O-])cc5)c5ccc2[n-]5)C=C4)C=C3)cc1.[Mn+3] [MnTBAP chloride],scaled lipid accumulation score,library stock concentration: 5.7 mM,≤ -0.012
Cc1cn([C@H]2O[C@@H](CO)[C@H](O)[C@H]2F)c(=O)[nH]c1=O [Clevudine],scaled lipid accumulation score,[1],≤ 0
same,scaled lipid accumulation score,[2],≤ 0
O=C(CCC/C=C\C[C@H]1C(=O)C[C@@H](O)C1/C=C/[C@@H](O)CCc1ccccc1)NC(CO)CO (stereo partly specified) [17-phenyl trinor Prostaglandin E2 serinol amide],scaled lipid accumulation score,[3],≤ 0
NC(=O)N[C@@H](CCC(=O)O)C(=O)O,scaled lipid accumulation score,[2],≤ 0
O=C(Oc1cc(S(=O)(=O)c2ccccc2)ccc1[N+](=O)[O-])c1ccc(Cl)cc1,scaled lipid accumulation score,[1],≤ -0.009
same,scaled lipid accumulation score,[2],≤ 0
